Shown is part of a subset that was picked to be rich in hits.
Giardia FBPA inh = blocks Giardia fructose-bisphosphate aldolase activity. purified Giardia FBPA. actives 0.71% (n = 290,000). AID 2451. Potency, µM (series often up to 59.6 µM), inactives show at the highest dose activity, negative = inhibition, most hits filed as inhibitors; also: potency is read from the fitted curve at half-maximal effect; % is scaled to controls: 0 for no effect and ±100 for the full control effect; nearly all actives have a fitted effect of over 55% in size
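Giardia FBPA (40 nM reagent) was preincubated 10 min at RT with compound (up to 57.5 uM final), then substrate plus GAPDH/TPI/NAD/arsenate coupling system with diaphorase/resazurin was added; resorufin fluorescence (525/598 nm) was read after 20 min.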
LmPK inhibitor = LmPK (Leishmania mexicana) enzyme inhibition | Q27686 | actives 0.37% (n = 290,000) | Potency, µM (titrated, usually from 57.5 µM), for the others: at the highest dose activity change, negative = inhibition, actives largely listed as inhibitors | purified LmPK, Kinase-Glo ATP luminescence, 1 h; also: potency is read from the fitted curve at half-maximal effect; % is scaled to controls: 0 for no effect and ±100 for the full control effect
Target sequence (Q27686 whole entry, looked up): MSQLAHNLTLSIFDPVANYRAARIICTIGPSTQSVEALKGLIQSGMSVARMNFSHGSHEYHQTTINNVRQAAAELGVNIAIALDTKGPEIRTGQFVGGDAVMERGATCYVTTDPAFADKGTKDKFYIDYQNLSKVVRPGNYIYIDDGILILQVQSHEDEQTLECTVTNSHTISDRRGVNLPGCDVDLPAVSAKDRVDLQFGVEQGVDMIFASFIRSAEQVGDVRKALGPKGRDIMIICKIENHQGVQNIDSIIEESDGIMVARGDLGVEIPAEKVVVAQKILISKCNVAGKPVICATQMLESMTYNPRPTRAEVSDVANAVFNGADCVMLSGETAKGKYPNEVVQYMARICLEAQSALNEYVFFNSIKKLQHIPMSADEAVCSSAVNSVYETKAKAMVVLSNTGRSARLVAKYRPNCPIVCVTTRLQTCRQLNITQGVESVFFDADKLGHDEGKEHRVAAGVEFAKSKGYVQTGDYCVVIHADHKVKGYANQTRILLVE
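Screened at intermediate enzyme activity to detect both inhibitors and activators: LmPK at 0.1 nM, with a 0.5 nM enzyme column as activation reference. PEP 0.5 mM, ADP 0.1 mM; ATP detected by luminescence after 1 h.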
Shiga toxin inh = inhibitors of Shiga toxin in Vero cells | Vero cells, Shiga toxin protein synthesis inhibition reporter | inhibition, % at 38.7 µM | actives 9.2% (n = 290,000); in the data active = inhibition mostly above about 28%, no sharp cut-off; inactive = mostly below about 43%; also: 0% is about no effect
TbPYK inhibitor = T. brucei pyruvate kinase inhibition. Q57TT1. TbPYK enzyme, Kinase-Glo Plus ATP luminescence, 45 min. Potency, µM (titrated, usually from 76.8 µM), inactives show at the highest dose activity, negative = inhibition, usual class: inhibitors. actives 0.12% (n = 410,000). AID 624173; also: potency is read from the fitted curve at half-maximal effect; % is scaled to controls: 0 for no effect and ±100 for the full control effect; nearly all actives have a fitted effect of over 50% in size
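TbPYK + substrate in 50 mM TEA pH 7.2, 100 mM KCl, 10 mM MgCl2, 0.05% BSA, 0.01% Tween-20; cpd pinned; ADP 130 uM final; 45 min RT; Kinase-Glo Plus 10 min; luminescence endpoint.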
Cycloheximide cs = counter-screen for Shiga toxin inhibitors: cycloheximide protein synthesis inhibition; AID 2314; cell reporter, cycloheximide protein synthesis inhibition counterscreen; actives 12% (n = 300,000); max response, %; in the data active = max response mostly above about 13%, no sharp cut-off; inactive = mostly below about 14%; also: read at 38.3 µM for the half of the compounds with a filed dose; 0% is about no effect
Sm TGR inh = inhibitors of Schistosoma mansoni thioredoxin glutathione reductase; purified TGR, DTNB reduction, TNB absorbance 405 nm; Q962Y6; actives 3% (n = 360,000); Potency, µM (titrated, usually from 114 µM), without a hit: at the top dose activity change, negative = inhibition, most hits filed as inhibitors; also: potency is read from the fitted curve at half-maximal effect; % is scaled to controls: 0 for no effect and ±100 for the full control effect; nearly all actives have a fitted effect of over 60% in size
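First, TGR (20 nM dispensed) and NADPH were mixed with compound. Second, a 15 min room-temperature incubation followed. Third, further NADPH and then DTNB were added to start the reaction. Finally, TNB absorbance was monitored kinetically.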
Starred values were filed as active, the others as inactive; [ ] = another dose, or the depositor's remark. Unless noted, calls follow the shape of the dose curve; as a rule, active = well fitted curve in the direction sought with a large enough effect; inconclusive = small, poorly fitted or top-dose-only effect, or another doubt; inactive = no such curve, though single readings can be large; an effect the other way counts as inactive or inconclusive.

Screening O=C(O)c1cccc(N2C(=O)c3cccc(Oc4ccc(Cl)cc4)c3C2=O)c1 returned Giardia FBPA inh 16%, LmPK inhibitor 5%, Shiga toxin inh 1, TbPYK inhibitor 5%, Cycloheximide cs 19* and Sm TGR inh -12%.
CC(=O)Nc1sc2c(c1C(N)=O)CCN(Cc1ccccc1)C2 was read as Giardia FBPA inh -6%, LmPK inhibitor 1%, Shiga toxin inh 21, TbPYK inhibitor -2%, Cycloheximide cs -1 and Sm TGR inh -22%.
For CCCCNC(=O)C1(C)CCCCN1Cc1ccc(-c2ccccc2)cc1 (stereo not drawn) the results were TbPYK inhibitor 2%.
Screening CCn1c(/C=N/c2nc3ccccc3n2C)nc2ccccc21 returned Giardia FBPA inh 2%, LmPK inhibitor -9%, Shiga toxin inh 24, TbPYK inhibitor -5%, Cycloheximide cs 13* and Sm TGR inh -11%.
Screening COc1ccc(CC(=O)Nc2nc(C)cs2)cc1 returned Giardia FBPA inh 0%, LmPK inhibitor 1%, Shiga toxin inh 29, TbPYK inhibitor 3%, Cycloheximide cs 20* and Sm TGR inh -3%.
O=C(/C=C/c1ccco1)NC(=S)Nc1ccccc1N1CCOCC1 was read as Giardia FBPA inh -2%, LmPK inhibitor 4%, Shiga toxin inh -14, TbPYK inhibitor 4%, Cycloheximide cs -3 and Sm TGR inh 32µM*.
CN1CCCN(C(=O)/C=C/c2ccc(Cl)cc2Cl)CC1 was read as Giardia FBPA inh -6%, LmPK inhibitor 2%, Shiga toxin inh 28, TbPYK inhibitor -2%, Cycloheximide cs 25* and Sm TGR inh 14%.
`O=C(Nc1nc(-c2ccco2)c(-c2ccco2)s1)c1ccc(F)cc1F` gave TbPYK inhibitor inconclusive and Sm TGR inh 10µM*.
Cc1ccc(NC(=O)CCNS(=O)(=O)c2ccc3c(c2)CCC(=O)N3)cc1F was read as Giardia FBPA inh 2%, LmPK inhibitor 2%, Shiga toxin inh 7, TbPYK inhibitor 5%, Cycloheximide cs -1 and Sm TGR inh 7%.
Screening CCOC(=O)c1ccc(NC(=O)C2=C(C)C(=O)OC23CCN(C(C)=O)CC3)cc1 returned TbPYK inhibitor -4%[15.4 µM] and Sm TGR inh -2%.
Cc1ccc2nc(NCCNC(=O)c3ccccc3)c(C#N)cc2c1 was read as Giardia FBPA inh -9%, LmPK inhibitor -1%, TbPYK inhibitor -1%, Cycloheximide cs 1 and Sm TGR inh -7%.
`COc1cc(OC)c(NC(=O)CCn2cnc3onc(-c4ccc(F)cc4)c3c2=O)cc1Cl` gave TbPYK inhibitor 0% and Sm TGR inh -5%.
Screening COc1ccc(-c2nnc(SCC(=O)NCCc3ccccc3)nc2-c2ccc(OC)cc2)cc1 returned TbPYK inhibitor -20% and Sm TGR inh 1%.
`C=CCc1cccc2cc(-c3nc4ccc(C)cc4[nH]3)c(=O)oc12` gave Shiga toxin inh 91*, TbPYK inhibitor -4%, Cycloheximide cs 36* and Sm TGR inh 2%.
CCC1CCCCN1C(=O)c1nn(-c2ccc(C)cc2)c(=O)c2c1c1ccccc1n2C (stereo not drawn) was read as TbPYK inhibitor 5% and Sm TGR inh 8%.
O=C(Cc1ccccc1)Nc1cccc(-c2nnc(-c3ccco3)o2)c1 was read as Giardia FBPA inh -2%, LmPK inhibitor 1%, Shiga toxin inh 86*, TbPYK inhibitor -8%, Cycloheximide cs 30* and Sm TGR inh 8%.
CCOc1cc(C(=O)OCC(=O)c2cc(C)n(CC3CCCO3)c2C)ccc1OCC(=O)N1CCOCC1 (stereo not drawn) was read as Giardia FBPA inh -3%, LmPK inhibitor 10%, Shiga toxin inh 53*, TbPYK inhibitor 9%, Cycloheximide cs 32* and Sm TGR inh 2%.
Screening O=C(Nc1ccc(Br)cc1)N1CCc2ccccc2C1 returned Giardia FBPA inh -7%, LmPK inhibitor 0%, Shiga toxin inh 126*, TbPYK inhibitor 1%, Cycloheximide cs 53* and Sm TGR inh -10%.
Screening CC(C)c1ccc(OCc2cccc(C(=O)N/N=C/c3cccnc3)c2)cc1 returned Giardia FBPA inh -4%, LmPK inhibitor 1%, Shiga toxin inh 164*, TbPYK inhibitor 3%, Cycloheximide cs 133* and Sm TGR inh 5%.
For COC(=O)[C@@]12CCCCN1[C@H](c1ccc(-c3ccc(F)cc3)c(OC)c1)[C@@H]1C(=O)N(C)C(=O)[C@@H]12 the results were TbPYK inhibitor -7% and Sm TGR inh -27%.
Screening CSc1ccc(CCNC(=O)CCc2c(C)nc3cc(-c4ccccc4)nn3c2C)cc1 returned TbPYK inhibitor 5% and Sm TGR inh 5%.
For C=CCSc1ncnc2c1oc1nc3c(cc12)COC(C)(C)C3 the results were Giardia FBPA inh -1%, LmPK inhibitor 6%, Shiga toxin inh 16, TbPYK inhibitor 4%, Cycloheximide cs 15* and Sm TGR inh 0%.
Screening CCOc1ncccc1C(=O)Nc1ccc(C)c(S(=O)(=O)N2CCCCCC2)c1 returned TbPYK inhibitor 2% and Sm TGR inh 0%.
For COC(=O)N1C(=O)[C@](c2ccsc2)(C(C)C)N1C(=O)OC the results were Giardia FBPA inh -2%, LmPK inhibitor 0%, Shiga toxin inh 14, TbPYK inhibitor -8%, Cycloheximide cs 20* and Sm TGR inh 32µM*.
Cc1nnc(C)c2c(C)n(Cc3ccc4c(c3)OCO4)c(C)c12 was read as Giardia FBPA inh -14%, LmPK inhibitor -1%, Shiga toxin inh 0, TbPYK inhibitor -6%, Cycloheximide cs -1 and Sm TGR inh -7%.
`COC(=O)CN(C)C(=O)c1ccc(OC)c(OC2CCN(C(C)C)CC2)c1` gave Giardia FBPA inh -1%, LmPK inhibitor 7%, Shiga toxin inh 30*, TbPYK inhibitor -2%, Cycloheximide cs 24* and Sm TGR inh 58%.
Screening N#CCCn1c(=O)c(-c2cc(F)cc(F)c2)nc2cnc(Oc3cccc(Cl)c3)nc21 returned Giardia FBPA inh -2% and TbPYK inhibitor 2%.
Cc1nc(N=Nc2ccc(O)cc2)n[nH]1 was read as Giardia FBPA inh -11%, LmPK inhibitor 14µM*, Shiga toxin inh 53*, TbPYK inhibitor -16%, Cycloheximide cs 20* and Sm TGR inh -15%.
Cc1ccc(-c2nnn3c2nc(NC(C)C)c2ccccc23)cc1 was read as Giardia FBPA inh 4%, LmPK inhibitor -2%, Shiga toxin inh 20, TbPYK inhibitor -8%, Cycloheximide cs 14* and Sm TGR inh 3%.

Compound activity from PubChem BioAssay.
